From PubChem BioAssay (EPA / NIEHS)
Calls of active or inactive are those of the source. The calls were made as follows: active = hit-call score of the fitted dose curve at least 0.9, where 1 is the maximum; inactive = score below 0.9.

Assays:
[1] = molecular target: Transcription factor E2F1 (Homo sapiens) (UniProt Q01094); test: ATG_E2F_CIS: Attagene CIS-FACTORIAL HepG2 Assay for human E2F Transcription Factor 1 (AID 2282935); settings: HepG2 Attagene cis-reporter, E2F reporter RNA transcripts; actives raise or lower the signal
Outline: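 Measures reporter transcript levels via RT-PCR with capillary electrophoresis detection in HepG2 cells harboring cis-regulated reporter units; 24 h post-dose; bidirectional curve fitting with DMSO as baseline.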

[2] = ATG_E_Box_CIS: Attagene CIS-FACTORIAL HepG2 Assay for human Enhancer Box (E-box) (AID 2282936); settings: HepG2 E-box cis-reporter transcription, actives raise or lower the signal
Outline: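 First, HepG2 cells receive multiple cis-regulated reporter constructs by transient transfection. Next, chemicals are applied for 24 h. Finally, reporter mRNA is quantified via RT-PCR and capillary electrophoresis, with DMSO as baseline.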

[3] = ATG_M_61_CIS: Attagene CIS-FACTORIAL HepG2 Assay for M61 Transcription Factor (Internal Marker) (AID 2282937); settings: HepG2 Attagene CIS-FACTORIAL M61 internal marker reporter; actives raise or lower the signal
Outline: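 Transfect HepG2 with MRTUs; dose 24 h; isolate RNA; reverse-transcribe with DNase I treatment; PCR-amplify, FAM-label and cut with HpaI for 2 h at 37 C; resolve by CE. Bidirectional fitting against DMSO.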

[4] = ATG_EGR_CIS: Attagene CIS-FACTORIAL HepG2 Assay for human Early Growth Response 1 (EGR1) (AID 2282938); settings: HepG2 Attagene CIS-FACTORIAL EGR reporter mRNA; actives raise or lower the signal
Outline: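 After a 24 h treatment of transiently transfected HepG2 cells, total RNA was reverse-transcribed and reporter sequences PCR-amplified, labelled and run on capillary electrophoresis. Reporters sit under cis-regulatory promoters sensing endogenous factors.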

[5] = ATG_M_19_CIS: Attagene CIS-FACTORIAL HepG2 Assay for M19 Transcription Factor (Internal Marker) (AID 2282939); settings: HepG2 Attagene CIS-FACTORIAL M19 internal marker reporter; actives raise or lower the signal
Outline: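 Signals come from fluorescence of labelled reporter-specific PCR fragments resolved by capillary electrophoresis, following 24 h treatment of HepG2 cells transfected with cis-promoter reporter units; activity was fitted in both directions relative to DMSO.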

[6] = ATG_ERE_CIS: Attagene CIS-FACTORIAL HepG2 Assay for Estrogen Response Element (ERE) (AID 2282940); settings: HepG2 ERE cis-reporter, Attagene RNA transcript; actives raise or lower the signal
Outline: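 Fluorescence of capillary-separated, FAM-labelled reporter cDNA fragments indicates reporter mRNA levels in HepG2 cells exposed to chemicals for 24 h. Transient transfection with cis-regulated units; data fitted in both directions against DMSO.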

[7] = molecular target: Hepatocyte nuclear factor 3-beta (Homo sapiens) (UniProt Q9Y261); test: ATG_FoxA2_CIS: Attagene CIS-FACTORIAL HepG2 Assay for human Forkhead box A2 (FOXA2) (AID 2282942); settings: HepG2 cis-reporter transcription factor activity, 24 h; actives raise or lower the signal
Outline: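 24 h dosing of HepG2 bearing cis-reporter constructs; mRNA readout by RT-PCR/CE fluorescence; bidirectional fit, DMSO baseline.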

[8] = ATG_GATA_CIS: Attagene CIS-FACTORIAL HepG2 Assay for human GATA Binding Protein (AID 2282944); settings: HepG2 GATA cis-element reporter, Attagene multiplex mRNA; actives raise or lower the signal
Outline: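 After transfecting HepG2 cells with multiple cis-regulated reporter units, chemicals are dosed for 24 h; isolated RNA undergoes RT-PCR and fluorescent labeling before capillary electrophoresis, with activity expressed against DMSO.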

[9] = ATG_GLI_CIS: Attagene CIS-FACTORIAL HepG2 Assay for human Zinc Finger Protein GLI1 (AID 2282945); settings: HepG2, Attagene cis-factorial reporter mRNA, GLI element; actives raise or lower the signal
Outline: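 Transiently transfected HepG2 cells report endogenous transcription factor activity via cis-element-driven reporter units. After 24 h compound exposure, reporter mRNA was measured by RT-PCR with capillary electrophoresis; bidirectional fitting against DMSO baseline.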

[10] = ATG_GRE_CIS: Attagene CIS-FACTORIAL HepG2 Assay for human Glucocorticoid Response Elements (GRE) (AID 2282947); settings: HepG2 GRE cis-reporter, Attagene multiplex mRNA; actives raise or lower the signal
Outline: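 Endogenous transcription factor activity is read through cis-element reporter constructs transiently transfected into HepG2 cells. After 24 h treatment, labelled RT-PCR products are resolved by capillary electrophoresis; DMSO sets baseline for bidirectional curve fitting.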

[11] = ATG_ISRE_CIS: Attagene CIS-FACTORIAL HepG2 Assay for human Interferon Regulatory Factor 1 (IRF1) binding to an Interferon-Stimulated Response Element (ISRE) (AID 2282948); settings: HepG2 ISRE cis-reporter (Attagene), mRNA transcription readout; actives raise or lower the signal
Outline: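 HepG2 cells transiently transfected with multiplexed cis-promoter reporter units; after 24 h compound exposure, reporter mRNA quantified by RT-PCR, FAM labelling, HpaI digestion and capillary electrophoresis. Bidirectional fit versus DMSO baseline.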

[12] = ATG_M_32_CIS: Attagene CIS-FACTORIAL HepG2 Assay for M32 Transcription Factor (Internal Marker) (AID 2282949); settings: HepG2 Attagene cis-factorial M32 reporter, mRNA; actives raise or lower the signal;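 also: background control marker of the multiplexed CIS panel rather than a real target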
Outline: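 Internal background marker read-out: RT-PCR/capillary electrophoresis fluorescence of reporter transcripts from transiently transfected HepG2 cells after 24 h chemical exposure. Activity fitted bidirectionally relative to DMSO negative control.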

[13] = ATG_M_06_CIS: Attagene CIS-FACTORIAL HepG2 Assay for M06 Transcription Factor (Internal Marker) (AID 2282950); settings: HepG2 Attagene CIS-FACTORIAL M06 internal marker reporter; actives raise or lower the signal
Outline: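 HepG2 liver cells, 24 h exposure. Reporter transcripts from transfected cis-element constructs quantified by RT-PCR/capillary electrophoresis fluorescence. Bidirectional curve fit against DMSO.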

[14] = molecular target: Hypoxia-inducible factor 1-alpha (Homo sapiens) (UniProt Q16665); test: ATG_HIF1a_CIS: Attagene CIS-FACTORIAL HepG2 Assay for human Hypoxia Inducible Factor 1 (HIF1A) (AID 2282951); settings: HepG2 Attagene cis-factorial HIF1a reporter transcription; actives raise or lower the signal
Outline: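 After 24 h chemical exposure of reporter-transfected HepG2 cells, reporter cDNA was PCR-amplified, labelled by 6-FAM primer extension (2 min 95 C, 20 s 68 C, 10 min 72 C), HpaI-cut (2 h, 37 C) and analysed by CE.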

[15] = molecular target: Hepatocyte nuclear factor 6 (Homo sapiens) (UniProt Q9UBC0); test: ATG_HNF6_CIS: Attagene CIS-FACTORIAL HepG2 Assay for human Hepatocyte Nuclear Factor 6 (HNF6) (AID 2282952); settings: HepG2 Attagene cis-factorial HNF6 reporter transcription; actives raise or lower the signal
Outline: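 Reporter mRNA induction or loss in HepG2 after 24 h exposure; transient cis-MRTU transfection; fragments quantified by capillary electrophoresis; bidirectional analysis, DMSO as negative control.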

[16] = ATG_MRE_CIS: Attagene CIS-FACTORIAL HepG2 Assay for human Metal Responsive Element (MRE) (AID 2282954); settings: HepG2 MRE cis-reporter transcription, Attagene multiplex; actives raise or lower the signal
Outline: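 Fluorescent reporter fragments separated by capillary electrophoresis give mRNA induction for the MRE unit after 24 h treatment of transfected HepG2 cells. Endogenous transcription-factor activity is read; DMSO serves as negative control and baseline.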

[17] = ATG_Ets_CIS: Attagene CIS-FACTORIAL HepG2 Assay for human Erythroblast Transformation Specific (ETS) (AID 2282941); settings: HepG2 ETS cis-reporter transcription, actives raise or lower the signal
Outline: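 HepG2 cells transiently transfected with cis-promoter reporter transcription units were dosed for 24 h; reporter mRNA was measured by RT-PCR, 6-FAM primer extension, HpaI digestion and capillary electrophoresis, with bidirectional fitting against DMSO baseline.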

[18] = ATG_FoxO_CIS: Attagene CIS-FACTORIAL HepG2 Assay for human Forkhead box O (FoxO) (AID 2282943); settings: HepG2 Attagene cis-reporter, FoxO element, mRNA; actives raise or lower the signal
Outline: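 HepG2 cells transiently transfected with cis-element-driven reporter units report endogenous FoxO activity. After 24 h chemical exposure, reporter mRNA quantified by RT-PCR, fluorescent labeling, HpaI digestion and capillary electrophoresis; bidirectional fit versus DMSO.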

[19] = molecular target: Heat shock factor protein 1 (Homo sapiens) (UniProt Q00613); test: ATG_HSE_CIS: Attagene CIS-FACTORIAL HepG2 Assay for human Heat Shock Transcription Factor 1 (HSE) (AID 2282953); settings: HepG2 HSE cis-reporter, Attagene RNA transcription; actives raise or lower the signal
Outline: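 Endogenous transcription factor activity captured via cis-promoter reporter units transfected into HepG2; treatment lasted 24 h. Fluorescence intensity of reporter fragments analysed with bidirectional curve fitting, DMSO baseline.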

[20] = molecular target: Bile acid receptor (Homo sapiens) (UniProt Q96RI1); test: ATG_IR1_CIS: Attagene CIS-FACTORIAL HepG2 Assay for human Nuclear Receptor Subfamily 1 Group H Member 4 (NR1H4), IR1 submotif (AID 2282946); settings: IR1 reporter transcription, actives raise or lower the signal
Outline: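 HepG2 cells transiently transfected with multiple cis-promoter-driven reporter units to measure endogenous transcription factor activity; 24 h exposure. Reporter mRNA read by RT-PCR, FAM labelling, HpaI digestion and capillary electrophoresis. Bidirectional fit versus DMSO.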

Measured: AC50

Sequence of Hepatocyte nuclear factor 6 (Homo sapiens) (Q9UBC0 whole entry, looked up, the tested form may be a part): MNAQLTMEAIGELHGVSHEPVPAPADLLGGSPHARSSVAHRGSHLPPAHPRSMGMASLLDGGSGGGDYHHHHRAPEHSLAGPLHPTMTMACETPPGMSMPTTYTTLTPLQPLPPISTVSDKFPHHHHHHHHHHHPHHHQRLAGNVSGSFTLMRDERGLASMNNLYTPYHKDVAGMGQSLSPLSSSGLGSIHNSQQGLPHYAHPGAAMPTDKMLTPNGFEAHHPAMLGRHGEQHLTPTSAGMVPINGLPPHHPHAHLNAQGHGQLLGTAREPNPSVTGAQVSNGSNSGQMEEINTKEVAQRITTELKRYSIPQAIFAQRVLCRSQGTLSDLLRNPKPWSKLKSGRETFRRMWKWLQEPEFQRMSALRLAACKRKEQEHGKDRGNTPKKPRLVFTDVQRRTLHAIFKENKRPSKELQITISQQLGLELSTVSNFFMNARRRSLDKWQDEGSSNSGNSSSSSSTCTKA
Sequence of Bile acid receptor (Homo sapiens) (Q96RI1 whole entry, looked up): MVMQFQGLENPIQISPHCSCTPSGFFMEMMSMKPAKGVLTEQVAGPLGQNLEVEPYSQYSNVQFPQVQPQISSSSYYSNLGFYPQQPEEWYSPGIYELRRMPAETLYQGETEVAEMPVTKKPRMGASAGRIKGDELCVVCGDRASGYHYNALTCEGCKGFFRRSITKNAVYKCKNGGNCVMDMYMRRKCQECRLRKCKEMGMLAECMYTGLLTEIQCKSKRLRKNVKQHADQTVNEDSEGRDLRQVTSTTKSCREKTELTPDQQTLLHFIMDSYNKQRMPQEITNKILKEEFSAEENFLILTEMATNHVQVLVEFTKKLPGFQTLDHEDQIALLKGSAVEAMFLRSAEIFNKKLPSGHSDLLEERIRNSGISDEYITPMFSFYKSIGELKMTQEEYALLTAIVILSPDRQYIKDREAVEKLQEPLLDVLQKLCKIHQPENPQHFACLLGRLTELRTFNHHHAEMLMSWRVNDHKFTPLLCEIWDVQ
Sequence of Heat shock factor protein 1 (Homo sapiens) (Q00613 whole entry, looked up, the tested form may be a part): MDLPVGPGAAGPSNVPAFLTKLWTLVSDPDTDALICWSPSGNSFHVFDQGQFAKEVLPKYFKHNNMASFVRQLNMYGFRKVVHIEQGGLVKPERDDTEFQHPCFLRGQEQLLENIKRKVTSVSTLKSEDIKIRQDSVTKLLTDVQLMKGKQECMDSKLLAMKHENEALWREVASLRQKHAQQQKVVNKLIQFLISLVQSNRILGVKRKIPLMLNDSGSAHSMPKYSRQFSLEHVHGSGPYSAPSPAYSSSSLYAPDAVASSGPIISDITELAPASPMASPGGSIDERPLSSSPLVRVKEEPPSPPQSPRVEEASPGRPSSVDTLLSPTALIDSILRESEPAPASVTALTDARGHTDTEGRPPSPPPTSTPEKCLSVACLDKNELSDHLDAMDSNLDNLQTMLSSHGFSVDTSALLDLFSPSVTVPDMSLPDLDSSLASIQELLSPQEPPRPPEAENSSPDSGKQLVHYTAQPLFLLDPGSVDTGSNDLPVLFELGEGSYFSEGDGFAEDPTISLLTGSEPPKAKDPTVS
Sequence of Transcription factor E2F1 (Homo sapiens) (Q01094 whole entry, looked up): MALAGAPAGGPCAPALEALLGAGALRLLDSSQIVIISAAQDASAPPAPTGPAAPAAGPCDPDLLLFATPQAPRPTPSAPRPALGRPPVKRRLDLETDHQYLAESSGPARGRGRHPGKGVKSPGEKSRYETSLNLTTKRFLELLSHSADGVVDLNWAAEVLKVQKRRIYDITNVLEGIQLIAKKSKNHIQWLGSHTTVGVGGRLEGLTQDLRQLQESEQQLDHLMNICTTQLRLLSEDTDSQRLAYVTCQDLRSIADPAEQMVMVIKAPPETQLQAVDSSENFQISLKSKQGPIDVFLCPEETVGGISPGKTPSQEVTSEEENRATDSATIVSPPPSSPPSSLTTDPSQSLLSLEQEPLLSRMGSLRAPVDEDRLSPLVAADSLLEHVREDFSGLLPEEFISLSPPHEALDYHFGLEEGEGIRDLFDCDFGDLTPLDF
Sequence of Hepatocyte nuclear factor 3-beta (Homo sapiens) (Q9Y261 whole entry, looked up): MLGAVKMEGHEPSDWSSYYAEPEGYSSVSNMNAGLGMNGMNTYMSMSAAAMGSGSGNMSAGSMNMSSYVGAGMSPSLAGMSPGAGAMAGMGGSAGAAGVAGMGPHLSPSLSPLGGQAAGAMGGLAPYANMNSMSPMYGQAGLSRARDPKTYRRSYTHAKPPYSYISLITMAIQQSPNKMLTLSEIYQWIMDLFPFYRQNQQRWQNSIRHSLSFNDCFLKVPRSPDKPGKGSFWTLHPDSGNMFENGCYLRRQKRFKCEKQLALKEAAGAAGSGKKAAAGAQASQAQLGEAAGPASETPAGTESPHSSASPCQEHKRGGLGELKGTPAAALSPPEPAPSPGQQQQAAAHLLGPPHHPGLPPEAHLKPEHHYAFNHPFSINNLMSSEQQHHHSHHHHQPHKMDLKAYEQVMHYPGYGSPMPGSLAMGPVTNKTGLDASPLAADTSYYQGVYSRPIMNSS
Sequence of Hypoxia-inducible factor 1-alpha (Homo sapiens) (Q16665 whole entry, looked up): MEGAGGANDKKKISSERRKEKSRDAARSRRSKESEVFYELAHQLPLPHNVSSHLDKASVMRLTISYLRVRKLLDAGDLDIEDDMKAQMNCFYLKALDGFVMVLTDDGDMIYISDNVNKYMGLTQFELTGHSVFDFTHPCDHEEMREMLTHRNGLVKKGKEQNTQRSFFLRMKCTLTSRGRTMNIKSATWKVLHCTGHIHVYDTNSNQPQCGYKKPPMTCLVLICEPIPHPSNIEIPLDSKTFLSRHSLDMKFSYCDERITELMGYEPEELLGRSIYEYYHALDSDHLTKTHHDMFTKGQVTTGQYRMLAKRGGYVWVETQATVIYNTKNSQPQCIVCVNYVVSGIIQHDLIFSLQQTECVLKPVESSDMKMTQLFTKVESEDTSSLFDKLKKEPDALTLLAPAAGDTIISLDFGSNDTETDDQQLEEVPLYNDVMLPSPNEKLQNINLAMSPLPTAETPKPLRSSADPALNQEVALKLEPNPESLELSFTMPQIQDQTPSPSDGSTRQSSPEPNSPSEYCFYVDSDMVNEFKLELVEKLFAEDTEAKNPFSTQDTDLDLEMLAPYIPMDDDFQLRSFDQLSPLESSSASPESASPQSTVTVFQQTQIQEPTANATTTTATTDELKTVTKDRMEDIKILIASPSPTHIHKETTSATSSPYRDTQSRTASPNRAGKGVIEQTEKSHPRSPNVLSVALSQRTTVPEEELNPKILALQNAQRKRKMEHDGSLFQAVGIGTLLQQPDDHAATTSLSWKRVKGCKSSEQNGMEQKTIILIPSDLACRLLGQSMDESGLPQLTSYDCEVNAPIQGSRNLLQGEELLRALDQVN

CCCCC(CC)COC(=O)CC(C(=O)OCC(CC)CCCC)S(=O)(=O)O (stereo unspecified)
active: [14] 0.000743 µM
not listed: [17] | [18] | [19] | [20]
inactive: all other assays above

CCCCCCCCCCCCCO
active: [12] 34.3 µM
not listed: [2] | [14] | [20]
inactive: all other assays above

CCOc1ccc2c(c1)C(C)=CC(C)(C)N2
active: [4] 144 µM | [6] 25.5 µM | [18] 179 µM | [19] 152 µM | [16] 148 µM
not listed: [2] | [10] | [14] | [17] | [20]
inactive: all other assays above

O=c1[nH]cc(F)c(=O)[nH]1
not listed: [2] | [14] | [18]
inactive: all other assays above

NCCO
not listed: [2] | [17] | [19] | [20]
inactive: all other assays above

CNC(=O)[C@H]1O[C@@H](n2cnc3c(NCc4cc(Cl)ccc4OCc4cc(C)no4)ncnc32)[C@H](O)[C@@H]1N
not listed: [2] | [17] | [18] | [19]
inactive: all other assays above

CN1CCN(Cc2cc(-c3ccc4[nH]c(=O)oc4c3)co2)[C@@H](c2ccc(F)cc2)C1
active: [4] 33 µM | [11] 18 µM | [14] 6.55 µM | [16] 48.6 µM
not listed: [2] | [17] | [18] | [19]
inactive: all other assays above

CC(=O)OC/C=C(\C)CCC=C(C)C
not listed: [2] | [17] | [18] | [20]
inactive: all other assays above

CCCCCCCCCCCC(=O)OC
not listed: [2] | [17] | [19]
inactive: all other assays above

C[C@]12C=CC(=O)C=C1CC[C@@H]1[C@@H]2C(=O)C[C@@]2(C)[C@H]1CC[C@]2(O)C(=O)CO
active: [6] 6.76 µM
not listed: [2] | [10] | [14] | [17] | [18] | [19] | [20]
inactive: all other assays above

CC1=C(/C=C/C(C)=C/C=C/C(C)=C/CO)C(C)(C)CCC1
active: [4] 80.7 µM | [5] 172 µM | [6] 4.13 µM | [18] 167 µM | [8] 166 µM | [15] 158 µM | [16] 106 µM
not listed: [2] | [10] | [14] | [19] | [20]
inactive: all other assays above

Cc1ccc(C)c(C)c1
not listed: [2] | [14] | [17] | [20]
inactive: all other assays above

Cc1cccc([N+](=O)[O-])c1C
not listed: [2] | [10] | [17] | [20]
inactive: all other assays above

CCCCOC(=O)CCCCCCCCC(=O)OCCCC
not listed: [2] | [17] | [18] | [20]
inactive: all other assays above

COc1ccc2c(c1)c(CC(=O)O)c(C)n2C(=O)c1ccc(Cl)cc1
not listed: [2] | [14] | [18] | [20]
inactive: all other assays above

Cc1ccc(Cl)cc1
active: [14] 57.2 µM
not listed: [2] | [18]
inactive: all other assays above
